Hits are enriched below; roughly 9.3% of the tested compounds scored in any of these assays.
Vaccinia mCherry = qHTS for Stage-Specific Inhibitors of Vaccinia Orthopoxvirus: mCherry Reporter Primary qHTS; Potency, µM (titrated, usually from 36.5 µM), usual class: inhibitors; 310,000 compounds, 0.63% hits; Vaccinia virus mCherry reporter infection, fluorescence; calls by dose curve; tested in A549 cells; note: nearly all actives have a fitted effect of over 35% in size
HCV inh = qHTS Assay for Inhibitors of Hepatitis C Virus (HCV) | Huh7.5.1 HCVcc-Cre infection, luciferase reporter, 44 h | Potency, µM (top dose mostly 41.8 µM), hits mostly inhibitors | 340,000 compounds, 3.4% hits | AID 651820, 2012
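1,000 cells/well; 4 h culture; + compound; + HCVcc-Cre (~0.5 moi); 44 h; luciferase substrate, RT 15 min; read 15 sec.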
FMDV inh = High Throughput Screening for Foot and Mouth Disease Virus Antivirals; AID 1159524, 2015; 410,000 compounds, 1.2% hits; Potency, µM (top dose mostly 57.9 µM), usual class: inhibitors; FMDV antiviral cell-based qHTS; calls by dose curve; tested in HEK293T cells; note: read-out not given here; nearly all actives have a fitted effect of over 45% in size
VACV Venus inh = qHTS for Stage-Specific Inhibitors of Vaccinia Orthopoxvirus: Venus Reporter Primary qHTS; Vaccinia virus Venus reporter expression, fluorescence; Potency, µM (series often up to 36.5 µM), most hits filed as inhibitors; 330,000 compounds, 0.46% hits; AID 720580, 2013; calls by dose curve; tested in A549 cells; note: nearly all actives have a fitted effect of over 30% in size
Sm TGR inh = qHTS Assay for the Inhibitors of Schistosoma Mansoni Peroxiredoxins; Potency, µM (highest dose often 114 µM), usual class: inhibitors; 360,000 compounds, 3% hits; Schistosoma mansoni thioredoxin glutathione reductase (TGR), Q962Y6; purified TGR, DTNB reduction, TNB absorbance 405 nm; note: nearly all actives have a fitted effect of over 60% in size
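TGR 20 nM + NADPH 100 uM (dispensed conc.), cpd preinc 15 min RT; start with NADPH (500 uM addition) then DTNB (15 mM addition). Kinetic TNB absorbance, 405 nm filter. Four-parameter Hill fit across titration.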
HCMV inh = qHTS Assay for inhibitors of the human cytomegalovirus (HCMV); HFF cells, HCMV-luciferase reporter, 72 h; stronger effect = lower value; activity change, negative = inhibition, % at 57.5 µM; 410,000 compounds, 4.5% hits; in the data active = activity change below about -60%; inconclusive = no clear call, values can overlap the other calls; inactive = above about -39%
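Two-dose cell screen: HFF monolayers treated with compounds and infected with luciferase-expressing HCMV at 1 PFU/cell, 72 h at 37C, then lysed for luciferase measurement.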
Numbers stand for hits; . = inactive; ? = inconclusive; / = no result given; [ ] = remark or other dose. Unless noted, calls come from the whole dose curve; as a rule, active = well fitted curve in the direction sought with a large enough effect; inconclusive = small, poorly fitted or top-dose-only effect, or another doubt; inactive = no such curve, though single readings can be large; an effect the other way counts as inactive or inconclusive.

SMILES | Vaccinia mCherry | HCV inh | FMDV inh | VACV Venus inh | Sm TGR inh | HCMV inh
COc1ccc(C(C(=O)NC2CCCCC2)N(CC2CCCO2)C(=O)C2COc3ccccc3O2)cc1OC (stereo not given) | / | . | . | / | . | .
COc1ccc2sc(NC(=O)CC(C)C)nc2c1 | / | . | . | / | . | .
Fc1ccc(-c2nc(-c3cccs3)[nH]c2-c2ccc(F)cc2)cc1 | ? | ? | 28.2µM | ? | . | .
COc1cc(-c2cc(OC)c3c(C)oc(C)c3c(=O)c2)ccc1OC(=O)c1ccccc1Cl | . | / | ? | . | . | .
Cc1ccc(C(=O)CN2CCN(c3ccccn3)CC2)c(C)c1 | / | . | . | / | 14µM | /
NC(=O)CN1CCN(CCN2C(=O)c3cccc4cccc(c34)C2=O)CC1 | / | . | . | / | . | ?
COC(=O)c1[nH]nc(C(=O)OC(C)(C)C)c1-c1ccccc1 | . | . | . | . | 22.4µM | .
O=C(COC(=O)c1ccc2c(c1)OCO2)Nc1ccccc1 | . | . | . | . | . | .
COc1cc(CNC2CCCCCCC2)cc(Br)c1OCC#N | . | ? | . | . | . | ?
Cc1cccnc1Nc1nc(-c2ccccc2)cs1 | / | 16µM | . | / | . | .
CN1C2=NCCN2C(=O)c2cc(Cl)ccc21 | . | . | . | . | . | .
CCC(C)(C)n1nnnc1C(c1cc2ccc(OC)cc2[nH]c1=O)N1CCCCC1 (stereo not given) | / | . | . | / | . | .
CCOC(=O)Nc1ccc(S(=O)(=O)NCc2ccccc2)cc1 | ? | ? | / | . | . | -62
COCC(=O)Nc1cc(C)cn(Cc2ccccc2Cl)c1=O | . | . | . | . | . | .
Cc1cc(C)c2c(c1)-c1c(ssc1=S)C(C)(C)N2C(=O)CN1C(=O)c2ccccc2C1=O | . | ? | . | . | . | .
CC1(C)Oc2ccc3ccc(=O)oc3c2C(N2CCCCC2)C1O (stereo not given) | / | . | . | / | 35.5µM | .
C=CCC(=O)N(CC)CC1CCCN(CCc2cccc(F)c2)C1 (stereo not given) | / | . | . | / | . | .
COc1ccc2c(c1OC)CN1CCc3cc4c(cc3C1C2)OCO4 (stereo not given) | . | . | ? | . | . | -87
COc1ccc(S(=O)(=O)NCCSCc2ccco2)cc1 | / | . | . | . | 25.1µM | .
COCc1nnc(NC(=O)c2c(-c3c(Cl)cccc3Cl)noc2C)s1 | . | . | . | . | . | .
O=C(NCC(c1ccco1)N1CCCC1)c1cc(S(=O)(=O)N2CCOCC2)ccc1Cl (stereo not given) | / | . | . | / | . | .
CC(C)OC(=O)c1ccc(NCc2cc(O)ccc2O)cc1 | ? | 3.5µM | 6.3µM | . | / | -63
Clc1ccc(OCCn2cnc3ccccc32)c(Cl)c1 | . | . | . | . | . | .
O=C(NC1CC1)c1cc2c(s1)-c1ccccc1OC2 | ? | 11.2µM | . | ? | . | ?
COc1ccc(OC)c(NC(=O)CCS(=O)(=O)c2cc3c(cc2C)NC(=O)CO3)c1 | .[7.34 µM] | . | . | .[7.34 µM] | . | .
SMILES | Vaccinia mCherry | HCV inh | FMDV inh | VACV Venus inh | Sm TGR inh | HCMV inh
Cc1ccc(Nc2nc(NCCO)nc3c2cnn3C)cc1Cl | / | 12.6µM | . | / | . | .
Cc1cc2nc(C)n(CCCNC(=O)Nc3cccc4ccccc34)c2cc1C | / | ? | . | / | . | -80
C#Cc1ccc([C@H]2C=C(C(=O)O)O[C@@H](OCc3ccc(CO)cc3)C2)cc1 | . | . | . | . | 35.5µM | .
Cc1cc(N2CCOCC2)nc(NCc2ccccc2)n1 | . | 13µM | / | ? | .[11.4 µM] | .
CCN(CC)c1ccc2c(c1)CCCN2 | / | 11.2µM | / | / | 5.01µM | /
CCOCc1c(C(=O)N2CCN(CCOc3ccc(Cl)cc3)CC2)oc2ccccc12 | . | 5.62µM | ? | . | . | .
O=C(Nc1nc(-c2ccc(S(=O)(=O)N3CCCC3)cc2)cs1)c1ccco1 | ? | ? | ? | . | . | -65.1
CCn1cc([N+](=O)[O-])c(C(=O)NCc2ccc(Cl)cc2)n1 | / | . | . | / | . | ?
Cc1ccc(CN2CCN(Cc3ccc4cc(F)ccc4n3)CC2CCO)o1 (stereo not given) | . | . | . | . | 18µM | .
Cc1nc2nc(SCC(=O)NCCCN3CCCCCC3)nn2c(C)c1Cc1ccccc1 | . | . | . | . | . | -65.3
O=C(CCCN1C(=O)NC2(CCCC2)C1=O)Nc1ccc(F)cc1 | . | . | . | . | . | .
Cc1cccc(NC(=O)CN2CCN(C(=O)c3ccc(-c4nc5ccccc5s4)o3)CC2)c1C | . | ? | . | . | . | .
Cc1nnc(N2CCC(C(=O)NCc3cccc(Cl)c3)CC2)c2nn(-c3ccccc3)c(C)c12 | . | / | . | . | . | -103.2
CCOC(=O)C1=Nc2cccc3c(O)ccc1c23 | / | / | / | / | / | .
CC(C)(C)c1csc(NC(=O)c2cccnc2)n1 | / | . | . | / | . | .
COc1ccccc1NC(=O)c1cc(S(=O)(=O)NCCC2=CCCCC2)ccc1F | . | / | . | . | . | .
C[C@H](CO)N1C[C@H](C)[C@@H](CN(C)Cc2ccc(-c3ccccc3)cc2)Oc2c(NC(=O)c3ccncc3)cccc2C1=O | . | 10µM | . | ? | / | .
C[C@H]1CN([C@@H](C)CO)C(=O)c2cccc(NC(=O)C3CC3)c2O[C@H]1CN(C)Cc1ccc(C(F)(F)F)cc1 | . | . | . | . | / | -88
O=C(O)c1ccc(CN2C(=O)c3ccc(C(=O)O)cc3C2=O)cc1 | / | . | . | / | . | .
CN(Cc1ccccc1)C(=S)NC(=O)c1ccccc1 | ? | . | . | . | . | .
COc1ccc(NC(=O)/C=C\C(=O)N(c2ccc(C(C)C)cc2)C(C(=O)NCc2ccco2)c2ccc(C)cc2)cc1 (stereo not given) | ? | / | . | ? | 56.2µM | .
CCC(C)Sc1ccc(-c2nc3ccc(C)cn3c2NCc2ccccc2)cc1OC (stereo not given) | ? | 4µM | 35µM | 13µM | . | /
CCCCSCCCNC(=O)CS(=O)Cc1nc(-c2cccc(C)c2)oc1C (stereo not given) | / | . | . | / | 44.7µM | .
Cc1noc(C)c1COc1ccc(C(=O)OCC(=O)N2CC3(C)CC2CC(C)(C)C3)cc1 (stereo not given) | . | ? | . | . | . | .
COc1ccc(S(=O)(=O)N(CCCN2CCOCC2)Cc2cccc3ccccc23)cc1 | / | . | . | . | . | /
CC1CCC(C(C)C)C(OC(=O)Cn2c(COc3ccccc3)[n+](C)c3ccccc32)C1 (stereo not given) | ? | 12.6µM | 28.2µM | ? | . | -99.9

Bioassay records as filed in PubChem.
